Data reported in PubChem BioAssay (NCATS).
Results filed as inconclusive are left out. Active and inactive are the calls of the source. Calls come from the whole dose curve; as a rule, active = well fitted inhibition curve with a large enough effect; inconclusive = small, poorly fitted or top-dose-only effect; inactive = flat fitted curve, though single readings scatter.

What was measured:
CRL-7250 = normal cell line; assay: Cytotoxic Profiling of Annotated Libraries Using Quantitative High-Throughput Screening (AID 1296008); conditions: Five cell lines viability, CellTiter-Glo ATP luminescence, 48-72 h; max response: stronger effect = lower value; for max response: % is set by controls: 0 for no effect and ±100 for the full control effect
In short: (§1)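 Cytotoxicity was measured as CellTiter-Glo ATP luminescence, read after 10 min at room temperature. Compound treatment of the cells lasted 48 or 72 hr at 37 degrees Celsius in a qHTS format.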

HEK293 = assay: as above; conditions: Five cell lines viability, CellTiter-Glo ATP luminescence, 48-72 h; max response: stronger effect = lower value
In short: as §1

HaCat [1] = assay: as above; conditions: Five cell lines viability, CellTiter-Glo ATP luminescence, 48-72 h; max response: stronger effect = lower value
In short: as §1

KB-3-1 = assay: as above; conditions: Five cell lines viability, CellTiter-Glo ATP luminescence, 48-72 h; max response: stronger effect = lower value
In short: as §1

NIH3T3 = assay: as above; conditions: Five cell lines viability, CellTiter-Glo ATP luminescence, 48-72 h; max response: stronger effect = lower value
In short: as §1

HACAT [2] = assay: qHTS assay to identify novel small-molecules to repurpose for Merkel cell carcinoma treatment (AID 1296009); conditions: MCC and control cell lines, CellTiter-Glo viability, 72 h; at 44.8 µM (top of the series) unless noted
In short: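 72 hr, 37 degree celsius; NPC 8-pt / MIPE 11-pt dose response; compound pinned in DMSO; CellTiter-Glo, 10 min RT, luminescence; normalized to no-cell and DMSO controls.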

Measured: max response
Note: nearly all actives have a fitted effect of over 60% in size.

C/C=C/C=C/C(=O)OC1CC/C=C/C(O)C(O)C(CCC)OC1=O (stereo not given)
inactive: CRL-7250 -18.3% | HEK293 4.94% | HaCat [1] | KB-3-1 4.6% | NIH3T3 | HACAT [2]

O=C(OCC1=C[C@@H](O)[C@@H]2C=CO[C@@H](O[C@@H]3O[C@H](CO)[C@@H](O)[C@H](O)[C@H]3O)[C@H]12)c1ccc(O)cc1
inactive: CRL-7250 -4.11% | HEK293 1.2% | HaCat [1] | KB-3-1 1.69% | NIH3T3 | HACAT [2] inactive [at 17.4 µM]

Nc1ccc(-n2nc(C(F)(F)F)cc2C(F)(F)F)cc1
inactive: CRL-7250 1.57% | HEK293 -3.16% | HaCat [1] | KB-3-1 7.09% | NIH3T3 | HACAT [2]

COc1cncc(C#Cc2ccccn2)c1
inactive: CRL-7250 4.39% | HEK293 2.17% | HaCat [1] | KB-3-1 -1.99% | NIH3T3 -3.14% | HACAT [2]

C[C@H](O)C(O)(C(=O)OCc1ccccc1NC(=O)CCC(N)C(=O)O)[C@H](C)O (stereo not given in full)
inactive: CRL-7250 -7.85% | HEK293 -11.8% | HaCat [1] | KB-3-1 | NIH3T3 | HACAT [2] inactive [at 17.4 µM]

CC(C)C[C@H](NC(=O)[C@@H]1O[C@H]1C(=O)O)C(=O)NCCCCN=C(N)N
inactive: CRL-7250 -9.88% | HEK293 -19.1% | HaCat [1] | KB-3-1 2.43% | NIH3T3 0.0799% | HACAT [2]

COC(=O)C[C@H]1C(C)(C)[C@H](OC(=O)C(C)C)C2CC3=C4CC(=O)O[C@@H](c5ccoc5)[C@]4(C)CCC3[C@@]1(C)C2=O (stereo not given in full)
inactive: CRL-7250 2.69% | HEK293 -10.8% | HaCat [1] | KB-3-1 -0.987% | NIH3T3 1.73% | HACAT [2] inactive [at 17.4 µM]

COC(=O)C1=COC(O[C@@H]2O[C@H](CO)[C@@H](O)[C@H](O)[C@H]2O)/C(=C\COC(=O)/C=C/c2ccccc2)C1CC(=O)OCCc1ccc(O)cc1 (stereo not given in full)
inactive: CRL-7250 -7.39% | HEK293 -5.04% | HaCat [1] | KB-3-1 | NIH3T3 | HACAT [2] inactive [at 17.4 µM]

N#Cc1cc(-c2n[nH]c(-c3ccncc3)n2)ccn1
inactive: CRL-7250 -0.428% | HEK293 -15.1% | HaCat [1] | KB-3-1 -1.34% | NIH3T3 0.552% | HACAT [2]

CC(=O)C1CCC(=O)N1Cc1ccccc1 (stereo not given)
inactive: CRL-7250 | HEK293 -9.27% | HaCat [1] | KB-3-1 -4.66% | NIH3T3 3.14% | HACAT [2]

CCCCNc1nc(N)c2[nH]c(=O)n(Cc3ccc(OCCN(C)C)nc3)c2n1
inactive: CRL-7250 -6.94% | HEK293 -20.1% | HaCat [1] | KB-3-1 | NIH3T3 inactive; activator | HACAT [2]

Cc1occc(=O)c1O[C@@H]1O[C@H](CO[C@@H]2OC[C@](O)(CO)[C@H]2O)[C@@H](O)[C@H](O)[C@H]1O
inactive: CRL-7250 | HEK293 0.165% | HaCat [1] | KB-3-1 | NIH3T3 1.4% | HACAT [2] inactive [at 17.4 µM]

COc1ccnc2[nH]cc(C(=O)C(=O)N3CCN(C(=O)c4ccccc4)CC3C)c12 (stereo not given)
inactive: CRL-7250 0.507% | HEK293 -0.0222% | HaCat [1] | KB-3-1 | NIH3T3 -4.76% | HACAT [2]

O=C(Cc1ccccc1)OC[C@H]1O[C@H](O[C@H]2O[C@H](CO)[C@@H](O)[C@H](O)[C@H]2O)[C@H](O)[C@@H](O)[C@@H]1O
inactive: CRL-7250 -5.14% | HEK293 4.52% | HaCat [1] | KB-3-1 9.38% | NIH3T3 0.692% | HACAT [2] inactive [at 17.4 µM]

CCCC(=O)Nc1cccc(NC(=O)c2ccccc2Br)c1
inactive: CRL-7250 | HEK293 -4.38% | HaCat [1] | KB-3-1 8.7% | NIH3T3 3.78% | HACAT [2]

CC/C=C\C(O)C(O)C1=C(C)C(=O)C2(O1)C(=O)NC(OC)(C(=O)c1ccccc1)C2O (stereo not given)
inactive: CRL-7250 | HEK293 -0.178% | HaCat [1] | KB-3-1 7.12% | NIH3T3 -1.62% | HACAT [2] inactive [at 17.4 µM]

COc1ccnc(CCc2nc3ncccc3[nH]2)c1
inactive: CRL-7250 -4.02% | HEK293 -80.6% | HaCat [1] | KB-3-1 | NIH3T3 3.19% | HACAT [2]

OC[C@H]1O[C@@H](OCc2ccccc2)[C@H](O)[C@@H](O)[C@@H]1O
inactive: CRL-7250 0.468% | HEK293 -5.26% | HaCat [1] | KB-3-1 1.59% | NIH3T3 | HACAT [2]

COC(=O)C1=CO[C@@H](O[C@@H]2O[C@H](CO)[C@@H](O)[C@H](O)[C@H]2O)[C@@H]2[C@@H](C(=O)O)CC[C@H]12
inactive: CRL-7250 -20% | HEK293 -0.168% | HaCat [1] | KB-3-1 3.46% | NIH3T3 0.607% | HACAT [2] inactive [at 17.4 µM]

CC1(C)CC[C@]2(C(=O)O[C@@H]3O[C@H](CO)[C@@H](O)[C@H](O)[C@H]3O)CC[C@]3(C)C(=CCC4[C@@]5(C)C[C@H](O)[C@H](O[C@@H]6O[C@H](C(=O)O)[C@@H](O)[C@H](O)[C@H]6O)[C@@](C)(CO)C5CC[C@]43C)C2C1 (stereo not given in full)
inactive: CRL-7250 -4.26% | HEK293 1.87% | HaCat [1] | KB-3-1 -16.3% | NIH3T3 | HACAT [2] inactive [at 9.27 µM]

COc1cc(O)c2c(c1Cl)CC(C)OC2=O (stereo not given)
inactive: CRL-7250 | HEK293 -0.0766% | HaCat [1] | KB-3-1 3.15% | NIH3T3 | HACAT [2]

C[C@H](/C=C/[C@@]1(O)[C@H](C)CC(=O)CC1(C)C)O[C@@H]1O[C@H](CO[C@@H]2OC[C@@H](O)[C@H](O)[C@H]2O)[C@@H](O)[C@H](O)[C@H]1O
inactive: CRL-7250 | HEK293 -7.74% | HaCat [1] | KB-3-1 | NIH3T3 -1.42% | HACAT [2] inactive [at 17.4 µM]

CC(=O)OC1CC(=O)C2(C)C3CC4=C(OC(C)CC4=O)OC3(C)CCC2C1(C)C (stereo not given)
inactive: CRL-7250 | HEK293 2.23% | HaCat [1] | KB-3-1 | NIH3T3 1.19% | HACAT [2] inactive [at 17.4 µM]

CC1=CC(=O)C(=C(C)C)CC2C(C)(O)CCC12O (stereo not given)
inactive: CRL-7250 | HEK293 -0.243% | HaCat [1] | KB-3-1 8.8% | NIH3T3 | HACAT [2]

CC1CCC2(C(=O)O)CCC3(C)C(=CCC4C5(C)CCC(O)C(C)(C(=O)O)C5CCC43C)C2C1(C)O (stereo not given)
inactive: CRL-7250 -10.9% | HEK293 -11.5% | HaCat [1] | KB-3-1 3.72% | NIH3T3 | HACAT [2] inactive [at 17.4 µM]
